Assay type in all cases: functional
Assay [1] deals with Plasmodium falciparum. Put plainly: GSK_TCMDC: Inhibition of Plasmodium falciparum 3D7 in whole red blood cells, using parasite LDH activity as an index of growth. Test compounds present at 2uM.
Assay [2] concerns Plasmodium falciparum. Put plainly: GSK_TCMDC: Inhibition of Plasmodium falciparum Dd2 in whole red blood cells, using parasite LDH activity as an index of growth. Test compounds present at 2uM.
The subject of assay [3] is HepG2. Put plainly: GSK_TCMDC: Percent inhibition of human HepG2 cell line. Test compounds present at 10uM.

The Inhibition is the relative decrease from the control value, in per cent. Lower therefore signals a response near the control. Consider `COC(=O)c1ccc2c(c1)nc(Nc1cccc(F)c1)n2CC(O)c1ccccn1` (stereo not given), for which the Inhibition in assay [1] came out at 99%; in assay [2], 96%; in assay [3], 0%.

With `CCc1cc(Br)c(CNCCCNc2cc(=O)c3ccccc3[nH]2)s1.Cl`, the results for the Inhibition in assay [1], in assay [2] and in assay [3] were 90%, 45% and 6%, respectively.

Consider `Fc1cccc(COc2ccc(-n3ccc4c(NCCCn5ccnc5)ncnc43)cc2Cl)n1`, for which the figures for the Inhibition in assay [1], in assay [2] and in assay [3] were 87%, 29% and 14%, respectively.

Consider `Cl.c1ccc2c(NCCOCCNc3c4ccccc4nc4ccccc34)c3ccccc3nc2c1`, for which the results for the Inhibition in assay [1] and in assay [2] were 94% and 0%, respectively.

As to `O=C(COC(=O)c1cccc(S(=O)(=O)N2CCc3ccccc32)c1)NNC(=O)c1cccs1`, the Inhibition in assay [1] is on record as 96%; in assay [2], 4%; in assay [3], 4%.

Consider `Cc1cnc(N2CCN(CCCN3CCCC3)CC2)nc1Oc1ccc(-n2ccnc2)cc1.O=C(O)C(F)(F)F`, for which the Inhibition came to 99% in assay [1], 82% in assay [2] and 12% in assay [3].

For the compound `O=C(Nc1ccc(F)cc1)c1ccc(C(=O)NC2CCN(CC3CCCCC3)CC2)cc1.O=C(O)C(F)(F)F`, the Inhibition stood at 99% in assay [1], 0% in assay [2] and 34% in assay [3].

For `CCN(CC)CCCCOc1ccc2c(c1)C(=O)c1cc(OCCCCN(CC)CC)ccc1-2.Cl`, the values for the Inhibition in assay [1], in assay [2] and in assay [3] were 100%, 44% and 24%, respectively.

As to `N[C@@H](Cc1cc(I)c(Oc2ccc(O)c(Cl)c2)c(I)c1)C(=O)O`, the Inhibition in assay [1] was 96%; in assay [2] it was 0%; in assay [3], 0%.

Take `N#CC1(c2ccccc2)CCN(c2nc(NCCCN3CCCC3=O)nc(N3CCCC4CCCCC43)n2)CC1` (stereo not given): the Inhibition amounted to 95% in assay [1], 92% in assay [2] and 0% in assay [3].

Regarding `CCN(CC)CCCC(C)Nc1c2ccc(Cl)cc2nc2ccc(OC)cc12.Cl.O` (stereo not given), the Inhibition in assay [1] and in assay [2] was 100% each time.

On to `CCOC(=O)c1ccc(NC(=O)N[C@H]2CCN(CCCCCNC(=O)/C=C/c3ccc(Cl)c(Cl)c3)C2)cc1`, for which the Inhibition in assay [1] came to 98%; in assay [2], 1%; in assay [3], 21%.

Take `CCN(CC)CCN(Cc1ccc(-c2ccc(C(F)(F)F)cc2)cc1)C(=O)Cn1c(CCc2cccc(F)c2F)nc(=O)c2ccc(F)cc21.O=C(O)C(O)C(O)C(=O)O`: the figures for the Inhibition in assay [1], in assay [2] and in assay [3] were 98%, 41% and 14%, respectively.

For the compound `Cc1ccc(-c2nnc(Nc3ccc(C(=O)N4CCCCC4)cc3)c3ccccc23)cc1S(=O)(=O)NCC1CCCO1` (stereo not given), the Inhibition in assay [1] was 99%; in assay [2] it was 99%; in assay [3], 0%.

`Cl.NCc1ccc(Nc2nccc(Nc3ccc(-c4ccccc4)cc3)n2)cc1`: the Inhibition worked out at 100% in assay [1], 98% in assay [2] and 47% in assay [3].

As to `O=C(Cc1ccc([N+](=O)[O-])cc1)N1CCc2cc3nccc(N4CCN5CCC[C@@H]5C4)c3cc21`, the results for the Inhibition in assay [1], in assay [2] and in assay [3] were 95%, 7% and 0%, respectively.

As for `CCOc1cc(C(=O)NCc2cc(Cl)cc(Cl)c2)ccc1-c1nc2cc(Cl)ccc2[nH]1`, the Inhibition in assay [1] is recorded as 100%; in assay [2], 5%; in assay [3], 1%.

On to `Cl.N=C(N)NN=Cc1c2ccccc2c(Cl)c2ccc(Cl)cc12`, for which the Inhibition in assay [1] stood at 98%; in assay [2] it was 89%; in assay [3], 97%.

On to `Cc1[nH]c(C)c(-c2ccc(Oc3ccc(Cl)cc3)cc2)c(=O)c1C`, for which the Inhibition is given as 96% in assay [1] and 95% in assay [2].

In the case of `CCC1CN2CCc3c([nH]c4ccccc34)C2CC1CC1NCCc2cc(OC)c(OC)cc21.Cl` (stereo not given), the values for the Inhibition in assay [1], in assay [2] and in assay [3] were 100%, 83% and 26%, respectively.

Turning to `CC(C)N1CCN(CCCCNc2c3ccccc3nc3ccccc23)CC1.Cl`, the Inhibition in assay [1] amounted to 100%; in assay [2], 0%; in assay [3] it was 38%.

For `O=C(Cn1c(CCc2cccc(F)c2F)nc(=O)c2ccccc21)N(CCN1CCCCC1)Cc1ccc(-c2ccc(C(F)(F)F)cc2)cc1.O=C(O)C(O)C(O)C(=O)O`, the results for the Inhibition in assay [1], in assay [2] and in assay [3] were 100%, 89% and 32%, respectively.

For `CCNC(=O)Nc1ccc(N(C)c2ccnc(NC3CC3)n2)cc1`, the Inhibition in assay [1] stood at 100%; in assay [2], 80%; in assay [3], 21%.

As to `CC(=O)Nc1ccc(OCCCN(Cc2ccccc2OC(F)(F)F)c2ccc(C(F)(F)F)c(C#N)c2)c(Cl)c1`, the Inhibition was 91% in assay [1], 80% in assay [2] and 5% in assay [3].

`CCCNCc1ccc(-c2ccc(CN(CC3CCCO3)C(=O)COc3ccccc3Cl)cc2)nc1.O=C(O)C(F)(F)F` (stereo not given): the values for the Inhibition in assay [1], in assay [2] and in assay [3] were 89%, 11% and 5%, respectively.

As to `O=C(/C=C/c1ccc(Cl)c(Cl)c1)NCCCCCN1CCCN(C(=O)Nc2cccc(F)c2)CC1`, the Inhibition in assay [1] worked out at 97%; in assay [2], 4%; in assay [3], 20%.

Consider `Nc1nc(N)c2c(Sc3ccc(F)cc3)cccc2n1`, for which the Inhibition is recorded as 88% in assay [1] and 0% in assay [2].

Regarding `CCOc1ccc(-c2nonc2NC(=O)CC(C)C)cc1OCC`, the figures for the Inhibition in assay [1], in assay [2] and in assay [3] were 92%, 37% and 0%, respectively.

On to `CCC(=C(CC)c1ccc(O)c(CNC2CCCCC2)c1)c1ccc(O)c(CNC2CCCCC2)c1.Cl`, for which the Inhibition in assay [1] and in assay [2] was 100% throughout.

Regarding `O=C(NC1CCN(CCC[C@]2(c3ccc(Cl)c(Cl)c3)CCCN(C(=O)c3ccccc3)C2)CC1)c1ccc(F)cc1`, the Inhibition in assay [1] is 90%; in assay [2], 68%; in assay [3] it was 52%.

The values above are taken from ChEMBL document CHEMBL1157539, “Thousands of chemical starting points for antimalarial lead identification” (Nature, 2010).
